Measured values from PubChem BioAssay AID1159580 (chemical genetic matrix, 2015).
Screen size: about 5,500 compounds; about 2,000 (36%) were called active. Inconclusive results (about 18%) are left out. Rule as the data show it: active = normalized growth mostly below about 0.91 (no sharp cut-off); inconclusive = no clear call, values can overlap the other calls; inactive = mostly above about 0.92. The list shows a part of the results.

Assay: chemical genetic growth profiling, strain panel (AID 1159580);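 also: tested at 20 µM; growth read once vehicle control cultures reached saturation at 30 °C; 1 = growth at the plate median or of vehicle wells; lower values mean less growth of the strain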
Settings: S. cerevisiae deletion strains, growth OD

Measured: normalized growth

Cc1c(Nc2ncccc2C(=O)O)cccc1C(F)(F)F
inactive: locus YAL021C, strain ccr4, hits give low values 0.937 | locus YAL026C, strain drs2, hits give low values 0.979 | locus YAL030W, strain snc1, hits give low values 0.981 | locus YBL061C, strain skt5, hits give low values 0.981 | locus YBR009C, strain hhf1, hits give low values 0.967 | locus YBR023C, strain chs3, hits give low values 0.99 | locus YBR171W, strain sec66, hits give low values 0.969 | locus YBR231C, strain swc5, hits give low values 1.01 | locus YBR279W, strain paf1, hits give low values 0.987 | locus YCL011C, strain gbp2, hits give low values 0.979 | locus YCL016C, strain dcc1, hits give low values 0.975 | locus YCL069W, strain vba3, hits give low values 0.985 | locus YCR088W, strain abp1, hits give low values 0.979 | locus YDL005C, strain med2, hits give low values 0.986 | locus YDL040C, strain nat1, hits give low values 0.981 | locus YDR001C, strain nth1, hits give low values 0.964 | locus YDR069C, strain doa4, hits give low values 0.966 | locus YDR137W, strain rgp1, hits give low values 0.979 | locus YDR159W, strain sac3, hits give low values 0.999 | locus YDR195W, strain ref2 0.955 | locus YDR297W, strain sur2, hits give low values 0.996 | locus YDR334W, strain swr1, hits give low values 0.961 | locus YDR335W, strain msn5, hits give low values 0.983 | locus YDR392W, strain spt3, hits give low values 1 | locus YEL003W, strain gim4, hits give low values 0.974 | locus YEL037C, strain rad23, hits give low values 0.989 | locus YEL061C, strain CIN8 (second series), hits give low values 0.981 | locus YER015W, strain faa2, hits give low values 0.988 | locus YER016W, strain bim1, hits give low values 0.978 | locus YER111C, strain swi4, hits give low values 0.963 | locus YER155C, strain BEM2 (second series), hits give low values 1.01 | locus YFR010W, strain ubp6, hits give low values 0.978 | locus YGL167C, strain pmr1, hits give low values 0.952 | locus YGL173C, strain kem1, hits give low values 0.984 | locus YGL227W, strain vid30, hits give low values 0.978 | locus YGL240W, strain doc1, hits give low values 1.02 | locus YGL253W, strain hxk2, hits give low values 0.968 | locus YHR013C, strain ard1, hits give low values 0.958 | locus YHR027C, strain rpn1, hits give low values 0.971 | locus YHR030C, strain SLT2, hits give low values 0.947 | locus YHR079C, strain IRE1, hits give low values 0.974 | locus YHR142W, strain chs7, hits give low values 0.96 | locus YJL092W, strain hpr5, hits give low values 0.961 | locus YJL095W, strain BCK1 (second series), hits give low values 0.983 | locus YJL095W, strain BCK1, hits give low values 0.989 | locus YJL115W, strain asf1, hits give low values 0.958 | locus YJL129C, strain trk1, hits give low values 0.955 | locus YJL154C, strain vps35, hits give low values 0.972 | locus YJL164C, strain tpk1, hits give low values 0.97 | locus YJL166W, strain qcr8, hits give low values 0.994 | locus YJL187C, strain SWE1, hits give low values 0.992 | locus YJR066W, strain TOR1, hits give low values 0.928 | locus YKL160W, strain elf1, hits give low values 0.967 | locus YKR026C, strain gcn3, hits give low values 0.972 | locus YKR091W, strain srl3, hits give low values 0.97 | locus YLL001W, strain dnm1, hits give low values 0.981 | locus YLL026W, hits give low values 0.978 | locus YLL041C, strain sdh2, hits give low values 0.953 | locus YLR027C, strain aat2, hits give low values 0.993 | locus YLR113W, strain HOG1, hits give low values 0.991 | locus YLR221C, strain rsa3, hits give low values 0.997 | locus YLR258W, strain gsy2, hits give low values 0.969 | locus YLR262C, strain YPT6 (second series), hits give low values 1.02 | locus YLR320W, strain mms22, hits give low values 1.01 | locus YLR342W, strain FKS1, hits give low values 0.988 | locus YLR357W, strain rsc2, hits give low values 0.952 | locus YLR370C, strain arc18, hits give low values 0.963 | locus YLR384C, strain iki3, hits give low values 1 | locus YML120C, strain ndi1, hits give low values 0.974 | locus YMR058W, strain fet3, hits give low values 0.972 | locus YMR125W, strain sto1, hits give low values 0.945 | locus YMR129W, hits give low values 0.972 | locus YMR205C, strain PFK2, hits give low values 0.977 | locus YMR231W, strain pep5, hits give low values 0.983 | locus YNL071W, strain lat1, hits give low values 0.981 | locus YNL183C, strain NPR1, hits give low values 0.954 | locus YNL209W, strain ssb2, hits give low values 0.983 | locus YNL248C, strain rpa49, hits give low values 0.996 | locus YNL322C, strain KRE1 (second series), hits give low values 0.97 | locus YNR049C, strain mso1, hits give low values 0.962 | locus YOR001W, strain rrp6, hits give low values 0.983 | locus YOR070C, strain gyp1, hits give low values 0.989 | locus YOR080W, strain dia2, hits give low values 0.979 | locus YOR083W, strain WHI5, hits give low values 0.98 | locus YOR106W, strain vam3, hits give low values 0.957 | locus YOR231W, strain MKK1, hits give low values 0.982 | locus YOR265W, strain rbl2, hits give low values 0.968 | locus YOR270C, strain vph1, hits give low values 0.983 | locus YOR290C, strain snf2, hits give low values 0.943 | locus YPL051W, strain arl3, hits give low values 1.01 | locus YPL078C, strain atp4, hits give low values 0.951 | locus YPL106C, strain sse1, hits give low values 0.982 | locus YPL240C, strain hsp82, hits give low values 0.98 | locus YPL256C, strain CLN2, hits give low values 0.951
